# Tb PYK inh = T. brucei pyruvate kinase inhibition; Q57TT1; TbPYK enzyme, Kinase-Glo Plus ATP luminescence, 45 min; Potency, µM (titrated, usually from 76.8 µM), most hits filed as inhibitors; actives 0.12% (n = 410,000); note: nearly all actives have a fitted effect of over 50% in size
#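 Activity of T. brucei pyruvate kinase was followed by Kinase-Glo Plus luminescence after the enzyme reacted 45 min at room temperature with 130 uM ADP (final) and substrate. Test compounds were added before ADP at multiple concentrations.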
# RE007 growth inh = less growth of the S. pombe RE007 Vpr strain. AID 651644. actives 0.21% (n = 360,000). Potency, µM (top dose mostly 92.2 µM), hits mostly inhibitors. S. pombe RE007 Vpr strain, BacTiter-Glo ATP luminescence, 24 h; active = well fitted falling curve with a large enough effect; inconclusive = small, poorly fitted or top-dose-only effect; inactive = no such curve, though single readings can be large or run the other way; note: nearly all actives have a fitted effect of over 50% in size
#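 Fission yeast strain RE007, carrying one chromosomally integrated HIV-1 vpr copy, was seeded at OD 0.01 in PMG+AL medium with 23 nL pinned compound. After 24 h at 30 °C and 99% humidity, viability was read by BacTiter-Glo luminescence.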
# Shiga toxin inh = blocks Shiga toxin action in Vero cells; Vero cells, Shiga toxin protein synthesis inhibition reporter; inhibition, % at 38.7 µM; actives 9.2% (n = 290,000); AID 2315; in the data active = inhibition mostly above about 28%, no sharp cut-off; inactive = mostly below about 43%
# CHX counter = counter-screen for Shiga toxin inhibitors: cycloheximide protein synthesis inhibition; cell reporter, cycloheximide protein synthesis inhibition counterscreen; max response, %; actives 12% (n = 300,000); in the data active = max response mostly above about 13%, no sharp cut-off; inactive = mostly below about 14%; note: read at 38.3 µM for the half of the compounds with a filed dose
# LmPK inhibitor = inhibitors of Leishmania mexicana pyruvate kinase | AID 1721 | Q27686 | Potency, µM (series often up to 57.5 µM), actives largely listed as inhibitors | purified LmPK, Kinase-Glo ATP luminescence, 1 h | actives 0.37% (n = 290,000)
#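 Screened at intermediate enzyme activity to detect both inhibitors and activators: LmPK at 0.1 nM, with a 0.5 nM enzyme column as activation reference. PEP 0.5 mM, ADP 0.1 mM; ATP detected by luminescence after 1 h.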
# FBPA Giardia inh = inhibitors of Giardia lamblia fructose-1,6-bisphosphate aldolase. purified Giardia FBPA. Potency, µM (doses to about 59.6 µM), hits mostly inhibitors. actives 0.71% (n = 290,000). AID 2451; note: nearly all actives have a fitted effect of over 55% in size
# Target sequence (A8B2U2 whole entry, looked up): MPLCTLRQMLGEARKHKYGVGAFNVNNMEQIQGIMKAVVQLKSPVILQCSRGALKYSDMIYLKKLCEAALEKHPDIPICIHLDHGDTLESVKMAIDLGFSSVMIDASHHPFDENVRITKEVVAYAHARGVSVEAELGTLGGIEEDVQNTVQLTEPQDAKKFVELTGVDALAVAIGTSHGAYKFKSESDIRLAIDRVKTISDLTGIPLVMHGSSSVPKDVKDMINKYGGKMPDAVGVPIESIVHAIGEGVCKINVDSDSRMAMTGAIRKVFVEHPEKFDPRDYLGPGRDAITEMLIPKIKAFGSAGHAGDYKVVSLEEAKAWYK
#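 Giardia FBPA (40 nM reagent) was preincubated 10 min at RT with compound (up to 57.5 uM final), then substrate plus GAPDH/TPI/NAD/arsenate coupling system with diaphorase/resazurin was added; resorufin fluorescence (525/598 nm) was read after 20 min.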
# Hits are given with their value; 0 = inactive; ? = inconclusive; - = no result shown; [ ] = remark or other dose. The full list was thinned out, with hits kept by preference. Unless noted, calls come from the whole dose curve; as a rule, active = well fitted curve in the direction sought with a large enough effect; inconclusive = small, poorly fitted or top-dose-only effect, or another doubt; inactive = no such curve, though single readings can be large; an effect the other way counts as inactive or inconclusive.
SMILES,Tb PYK inh,RE007 growth inh,Shiga toxin inh,CHX counter,LmPK inhibitor,FBPA Giardia inh
CCCCC(=O)Nc1ccc(NC(=O)C(C)C)cn1,0,0,73,26,0,0
O=C1CCCN1CC1CCN(Cc2nc(CC3CC3)no2)CC1,0,0,48,0,0,0
c1cncc(-c2nc(NCCN3CCOCC3)c3ccccc3n2)c1,-,-,-,-,-,0
COc1ccccc1CNC(=O)C(=O)c1cn(CC(=O)N2CCCC2)c2ccccc12,0,0,62,20,0,-
COC(=O)c1sc2nc3c(cc2c1N)CCCC3,0,0,99,39,0,0
Cc1ccc2cc(CCNC(=O)c3cccs3)c(=O)[nH]c2c1C,0,0,47,45,0,0
COc1cccc(C2C(C)CCC3C(=O)N(C)C(C(C)C)C(=O)N32)c1 (stereo not given),-,-,-,-,-,0[12.9 µM]
O=c1[nH]c2ccc(Cl)cc2c(O)c1-c1ccccc1,0,0,78,27,0,0
NC(=O)c1csc(-c2ccc(CO)o2)n1,0,0,-,-,-,-
COc1ccc(/C=N\NC(=O)c2ccccc2OC)cc1COc1c(F)c(F)c(F)c(F)c1F,0,0,0,11.9,0,0
COc1ccc(CCNC(=O)c2ccc3c(c2)CCN3S(=O)(=O)c2ccccc2)cc1,0,-,-,-,-,-
COc1cccc(C(=O)Nc2ccc(N3CCN(S(C)(=O)=O)CC3)cc2)c1,0,0,0,0,0,0
CC(C)OCCCNC(=O)NC12CC3CC(CC(C3)C1)C2,0,0,0,13,0,0
CC(=O)c1ccc(N2CCN(C(=O)C3CCN(S(=O)(=O)c4cccc5nonc45)CC3)CC2)cc1,0,-,-,-,-,-
Nc1cc(=O)[nH]c(SC/C=C/c2ccccc2)n1,0,0,0,0,0,0
CCOC(=O)c1c(C)[nH]c(C(=O)COC(=O)C2CC2C)c1C (stereo not given),0,0,60,47,0,0
CC/C(=N\NC(=O)c1ccoc1C)c1ccc(C)o1,0,0,149,82,0,0
Oc1ccccc1-c1cc(-c2ccccc2)n[nH]1,0,0,-,-,-,-
C[C@@H]1/C=C\CC(=O)OC[C@H](C)C(=O)N[C@@H](C)C(=O)OC1,-,-,-,-,-,0[12.9 µM]
O=C1N=C(N2CCOCC2)SC1=C1CCCCC1,0,0,81,75,?,0
C[C@H](N=C(NC#N)Nc1ccncc1)C(C)(C)C,-,-,-,-,-,0
COc1cc(C=C2C(=O)NC(=O)NC2=O)ccc1O,?,0,0,0,0,0
CCOC(=O)c1c(S(=O)(=O)N2CCC(C(=O)NCc3cccc(OC)c3)CC2)c(C)n(C)c1C,0,-,-,-,-,-
CCN(Cc1nc(-c2cccc(Cl)c2)no1)CC1CCCO1 (stereo not given),0,0,0,13.2,0,0
O=C(CCN1C(=O)/C(=C/C=C/c2ccccc2)SC1=S)Nc1ccccn1,0,0,0,0,0,0
SMILES,Tb PYK inh,RE007 growth inh,Shiga toxin inh,CHX counter,LmPK inhibitor,FBPA Giardia inh
COC(=O)c1ccc(COC(=O)c2nn(C)c(=O)c3ccccc23)cc1,0,0,0,22.7,0,0
COC(=O)N1C(c2ccccc2)=Cc2ccccc2C1CC(C)=O (stereo not given),-,-,-,-,0[11.5 µM],0[12.9 µM]
CCn1c(-c2cc(Br)ccc2O)n[nH]c1=S,?,0,-,-,-,-
Cc1ccc(CN(C(=O)Nc2cccc(Cl)c2)c2ccccn2)cc1,0,-,-,-,-,-
CCCC(=O)c1c[nH]c(C(=O)NCCc2ccccn2)c1,0,0,0,16,0,0
CCOc1ccccc1-c1nnc2n1N=C(c1cc(OC)ccc1OC)CS2,-,-,0,0,-,0
O=C(NCc1cccc(C(F)(F)F)c1)c1cc(Cl)cc(Cl)c1,0,0,0,0,0,0
O=C(Nc1ccc(N2CCCC2)c(Cl)c1)c1ccc(Br)o1,0,0,0,40.6,0,?
Cc1n[nH]c(C)c1S(=O)(=O)Nc1ccc2c(c1)OCCO2,0,0,35.8,51.5,0,0
C[N+]1(C)CCC[C@H]1C(=O)[O-],-,-,0,0,-,0
N/C(=N\OC(=O)COc1ccc2ccccc2c1)c1ccncc1,0,0,34,31,0,0
